Results on 40 compounds are retold here after PubChem BioAssay (EPA / NIEHS).

Molecules are shown by their SMILES. The source made the active and inactive calls. The calls were made as follows: active = hit-call score of the fitted dose curve at least 0.9, where 1 is the maximum; inactive = score below 0.9.

The nature of the assay: ATG_PXRE_CIS: Attagene CIS-FACTORIAL HepG2 Assay for human Pregnane X Receptor Element (PXRE) (AID 2282957). To be noted: HepG2 Attagene CIS-FACTORIAL PXRE reporter, mRNA; actives raise or lower the signal. How it is done: ATG_CIS is a cell-based, multiplexed-readout assay that uses HepG2, a human liver cell line, with measurements taken at 24 hours after chemical dosing in a 24-well plate.ATG_PXRE_CIS is one of 52 assay component(s) measured or calculated from the ATG_CIS assay. It is designed to make measurements of mRNA induction, a form of inducible reporter, as detected with fluorescence intensity signals by Reverse transcription polymerase chain reaction (RT-PCR) and Capillary electrophoresis technology.Data from the assay component ATG_PXRE_CIS was analyzed into 1 assay endpoint. This assay endpoint, ATG_PXRE_CIS, was analyzed with bidirectional fitting relative to DMSO as the negative control and baseline of activity. Using a type of inducible reporter, measures of mRNA for gain or loss-of-signal activity can be used to understand the reporter gene at the transcription factor-level as they relate to the gene NR1I2. Furthermore, this assay endpoint can be referred to as a primary readout, because this assay has produced multiple assay endpoints where this one serves a reporter gene function. To generalize the intended target to other relatable targets, this assay endpoint is annotated to the nuclear receptor intended target family, where the subfamily is non-steroidal.
Human liver HepG2 cells are transiently transfected with multiple reporter transcription units (MRTUs) in 6-well plates using FuGene 6 reagent (Roche; 3 ml FuGene/1 mg DNA). The MRTU constructs are regulated by a cis-regulating element (promoter). […] A major difference between the CIS and TRANS system is that in CIS activities of endogenous TFs are measured, whereas the TRANS assay evaluates changes in activities of exogenous, chimeric NR-Gal4 proteins. […] At the end of 24 hour incubation, total RNA was isolated using TriZol reagent (Invitrogen). The isolated RNA is then reverse-transcribed using oligo(dT) primer and Mo-MLV reverse transcriptase (Invitrogen) with DNAse I (Ambion) treatment for 30 min. The one-tenth of the produced cDNA was amplified by PCR using Taq DNA polymerase (Invitrogen) and two reporter sequence-specific primers. The PCR products were fluorescently labeled by primer extension with 6-arboxyfluorescein (6-FAM) 5'-labeled reporter sequence-specific primer (2 min at 95 C, 20 s at 68 C and 10 min at 72 C) and these products were digested with 5U of HpaI (New England Biolabs) for 2h at 37 C. The fragments were purified using Qiaquick PCR columns (Qiagen), analyzed on an ABI 3130xL genetic analyzer (Applied Biosystems) with peak positions identified by using a set of X-rhodamine (ROX)-labeled MapMarker1000 molecular weight standards (BioVentures). The raw capillary electrophoresis data was processed using Attagraph software (Attagene).
The AC50 is the midpoint of the concentration-response curve, whichever way the signal moves. `O=C(CCCCCCCCc1cccnc1)N1CCC(C=C(c2ccccc2)c2ccccc2)CC1`: the AC50 is 0.438 µM (active).

Take `COC(=O)CC(=O)OC`: the result was inactive.

For `CCOC(=O)CC(CC(=O)OCC)(OC(C)=O)C(=O)OCC`, the AC50 was 27.3 µM (active).

Consider `O=C1OC(=O)C2C3C=CC(C3)C12` (stereo not given), for which the compound was classed as inactive. The same measure, in the same setting: then `Cc1ccc(O)cc1`, with “inactive”. Turning to `CC(C)(O)c1coc(S(=O)(=O)NC(=O)Nc2c3c(cc4c2CCC4)CCC3)c1`, the half-maximal activity concentration (AC50) was 26.9 µM (active). Still for that read-out and setting: the figure for `Cc1[nH]cnc1C[C@H]1CCc2c(C)c3ccccc3n2C1=O` is 7.57 µM (active). As to `CN(C)c1ccc(N=NS(=O)(=O)O)cc1`, the compound was classed as inactive. `CC(C)CCCCCCCOC(=O)CCCCC(=O)OCCCCCCCC(C)C`: the AC50 was 100 µM (active). As for `On1ccccc1=S`, the compound was classed as inactive. The same measure, in the same setting: the entry for `O=C(OC[C@H]1O[C@@H](OC(=O)c2cc(O)c(O)c(OC(=O)c3cc(O)c(O)c(O)c3)c2)[C@H](OC(=O)c2cc(O)c(O)c(OC(=O)c3cc(O)c(O)c(O)c3)c2)[C@@H](OC(=O)c2cc(O)c(O)c(OC(=O)c3cc(O)c(O)c(O)c3)c2)[C@@H]1OC(=O)c1cc(O)c(O)c(OC(=O)c2cc(O)c(O)c(O)c2)c1)c1cc(O)c(O)c(OC(=O)c2cc(O)c(O)c(O)c2)c1` is “inactive”. Turning to `CN(C)c1ccc(Cc2ccc(N(C)C)cc2)cc1`, the AC50 is 26.6 µM (active). `CC(C)CC(C)(O)C#CC(C)(O)CC(C)C` (stereo not given): the half-maximal activity concentration (AC50) was 12.7 µM (active).

In the case of `C1N2CN3CN1CN(C2)C3`, the result was inactive. On the same count and under the same terms, then `O=C(O)CCN(C1(C(=O)NO)CCCC1)S(=O)(=O)c1ccc(Oc2ccc(F)cc2)cc1`, with “inactive”. As for `COCCOc1cc2cc(C(=O)NC3CCN(C(C)C)CC3)n(CC(=O)Nc3ccc(Cl)cn3)c2cn1`, the AC50 was 144 µM (active). With `CCOC(=O)c1ccc(C2CCC(NC[C@H](O)COc3ccc(O)c(NS(C)(=O)=O)c3)CC2)cc1` (stereo not given in full), the result was inactive. Turning to `CC/C(=C\C(=N/O)C(N)=O)C(C)[N+](=O)[O-]` (stereo not given), the call was inactive.

As to `C=CCCCCCCCCC(=O)O`, the compound was called inactive.

Take `C=CC(=C)CCC=C(C)C`: the AC50 is 18.8 µM (active). Still for that read-out and setting: the figure for `CC[C@H]1CC[C@H](NCc2cc3c(cc2OC)[C@H]2C[C@H]2C(=O)N3C)[C@H](c2ccccc2)N1` is 4.91 µM (active). Regarding `CC(=O)OCCC(C)C`, the compound was called inactive. On the same count and under the same terms, then `Nc1ccc(Nc2ccccc2)cc1`, with “inactive”.

Consider `COc1ccc2sc(C(=O)Nc3nnn[nH]3)c(OC(C)C)c2c1`, for which the result was inactive. The same measure, in the same setting: the entry for `CCCCCCCCO` is “inactive”. Same read-out and setting: the entry for `O=C1CCCCCN1` is “inactive”; for `COc1ccc(/C=C/S(=O)(=O)NC(=O)c2ccc(C)cc2Cl)cc1` it is “inactive”; for `CCCC(=O)OCC` it is “inactive”. As to `O=C(NS(=O)(=O)/C=C/c1ccccc1)c1ccc(F)cc1Cl`, the concentration at half-maximal activity (AC50) was 34.9 µM (active).

Consider `CCCCCCCCCCCCCCCO`, for which the outcome was inactive. The same measure, in the same setting: then `C[C@](N)(Cc1ccc(O)c(O)c1)C(=O)O`, with “inactive”. On the same count and under the same terms, the entry for `CNCc1ccc(NC(=O)c2c[nH]c3c2C(=O)CCC3)cc1` is “inactive”; for `CC[C@H]1OC(=O)[C@H](C)[C@@H](O[C@H]2C[C@@](C)(OC)[C@@H](O)[C@H](C)O2)[C@H](C)[C@@H](O[C@@H]2O[C@H](C)C[C@H](N(C)C)[C@H]2O)[C@](C)(O)C[C@@H](C)C(=O)[C@H](C)[C@@H](O)[C@]1(C)O` it is “inactive”; for `O=C(O)c1cc(N=Nc2ccc(S(=O)(=O)Nc3ccccn3)cc2)ccc1O` it is “inactive”. Same read-out and setting: then `Cc1c(-c2cccnc2)c2ccccc2n1CCCCC(=O)O`, with “inactive”; and `CC(C)c1cccc(C(C)C)c1N1C(=O)c2ccc(O)cc2C1=O`, with “inactive”.

With `CCN(C(=O)c1cc(C)cc(OC[C@H](C)Nc2ccncc2)c1)C(C)C`, the concentration at half-maximal activity (AC50) was 4.97 µM (active). Turning to `CCOC(=O)COc1ccc2c(c1)CC(NCC(O)c1cccc(Cl)c1)CC2` (stereo not given), the compound was classed as inactive. Same read-out and setting: the entry for `Cn1c(=O)c2c(ncn2C)n(C)c1=O` is “inactive”. For the compound `CC(C)=CCCC(C)=CC=O`, the AC50 was 4.7 µM (active).
